Only some compounds are listed: those with a hit (about 1.6% of all), similar ones and a draw of the others.
KCNQ2 block – blocks the rat KCNQ2 potassium channel; O88943; CHO-K1 KCNQ2, FluxOR thallium flux, 20 min; stronger effect = lower value; B-score at 10 µM; actives 1.1% (n = 310,000);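 active = fluorescence ratio B-score at most minus 3 library SDs, with starting brightness B-score within 2 library SDs, cut at about -5.5 in these data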
Target sequence (O88943 whole entry, looked up): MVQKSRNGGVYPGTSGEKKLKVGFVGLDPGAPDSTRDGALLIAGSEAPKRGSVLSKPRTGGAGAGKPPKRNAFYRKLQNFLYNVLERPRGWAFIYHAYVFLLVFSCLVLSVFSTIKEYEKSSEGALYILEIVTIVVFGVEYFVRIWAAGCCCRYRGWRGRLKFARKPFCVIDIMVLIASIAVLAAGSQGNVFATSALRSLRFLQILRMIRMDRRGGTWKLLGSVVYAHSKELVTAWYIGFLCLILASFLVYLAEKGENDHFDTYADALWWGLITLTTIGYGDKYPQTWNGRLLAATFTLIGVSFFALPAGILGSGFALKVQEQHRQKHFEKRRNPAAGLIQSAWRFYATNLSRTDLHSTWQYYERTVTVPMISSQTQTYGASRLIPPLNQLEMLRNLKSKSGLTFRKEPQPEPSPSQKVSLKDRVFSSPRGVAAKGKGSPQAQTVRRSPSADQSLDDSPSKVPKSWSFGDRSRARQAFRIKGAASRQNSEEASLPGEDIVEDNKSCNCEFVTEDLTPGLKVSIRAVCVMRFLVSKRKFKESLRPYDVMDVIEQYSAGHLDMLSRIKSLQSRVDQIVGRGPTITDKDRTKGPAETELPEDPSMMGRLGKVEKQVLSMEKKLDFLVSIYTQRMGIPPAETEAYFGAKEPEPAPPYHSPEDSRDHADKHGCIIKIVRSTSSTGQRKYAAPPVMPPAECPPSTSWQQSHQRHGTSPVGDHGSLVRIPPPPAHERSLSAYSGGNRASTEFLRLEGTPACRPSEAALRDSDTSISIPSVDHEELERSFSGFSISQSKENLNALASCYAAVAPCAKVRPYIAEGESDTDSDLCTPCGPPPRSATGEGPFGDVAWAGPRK
KCNQ2 enhance – potentiators of rat KCNQ2 potassium channel. CHO-K1 KCNQ2, FluxOR thallium flux fluorescence; stronger effect = higher value. B-score at 10 µM. actives 0.54% (n = 310,000);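 active = fluorescence ratio B-score at least 3 SD of library B-scores, with initial fluorescence B-score within 3 of them, cut at about 5.3 in these data; same plate scores as AID 2156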;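 note: B-score of peak minus minimum over baseline fluorescence ratio after K+ and Tl+ stimulus; positive B-score means potentiation of KCNQ2 with more thallium influx and brighter signal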
KCNQ2 inh conf – confirmation of rat KCNQ2 potassium channel inhibitors; activity change, negative = inhibition, % at 10 µM; KCNQ2-expressing cells, thallium flux, inhibition; stronger effect = lower value; actives 57% (n = 1,000); AID 493025; shares compounds with KCNQ2 block
KCNQ1 spec – selectivity of KCNQ2 inhibitors against human KCNQ1. shares compounds with KCNQ2 block. KCNQ1-expressing cells, FluxOR thallium flux fluorescence; stronger effect = lower value. activity change, negative = inhibition, % at 10 µM. actives 15% (n = 1,000). AID 493026;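 active = activity change at least 3 SD of negative controls below their mean in both duplicate wells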;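 note: CHO cells stably transfected with KCNQ1 and depolarized by potassium stimulus; peak minus minimum fluorescence over baseline after thallium addition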
CHO Tl ctr – counter-screen for KCNQ2 inhibitors: effect in parental CHO cells; shares compounds with KCNQ2 block; thallium flux counter-screen; stronger effect = lower value; activity change, % at 10 µM; actives 14% (n = 1,000)
KCNQ2 patch conf – confirmation of rat KCNQ2 potassium channel inhibitors; shares compounds with KCNQ2 block; KCNQ2-expressing cells, automated patch clamp current; calls only at 10 µM; actives 49% (n = 550)
Of the large screens only hits and unclear results are named; the others gave an inactive call (follow-up assays come after a bar, where shown). Unless noted, the rule behind the calls is not given here.

O=C/C(=C\Nc1ccc(C(=O)N2CCOCC2)cc1)c1nc2ccccc2o1	none
COc1ccc(C(C[N+](=O)[O-])c2c(C)[nH]n(-c3ccccc3)c2=O)cc1 (configuration not stated)	KCNQ2 block -7.05 | KCNQ2 inh conf -26.0% | KCNQ1 spec inactive | CHO Tl ctr inactive | KCNQ2 patch conf inactive
COc1cc(CNCCN2CCOCC2)ccc1OCc1ccc(Cl)cc1	none
COc1ccc(CC(=O)Nc2ccccc2N2CCCC2)cc1OC	none
O=C(c1sc2ccccc2c1Cl)N1CCN(c2ccccc2F)CC1	none (no result: KCNQ2 enhance)
c1ccc(-c2n[nH]c(-c3ccccc3)c2-c2nc3ccccc3[nH]2)cc1	KCNQ2 block -9.2 | KCNQ2 inh conf -36% | KCNQ1 spec inactive | CHO Tl ctr inactive | KCNQ2 patch conf active
CO/N=C(/COc1ccc(F)cc1)c1ccc(OC)cc1	none (no result: KCNQ2 enhance)
CCCn1c(N)c(Sc2ccccc2[N+](=O)[O-])c(=O)n(CCC)c1=O	none
CCCCC(CC)C(=O)Nc1cc(C(=O)NCCC)ccc1N1CCC2(CC1)CC(c1cccc(Br)c1)=NO2 (configuration not stated)	none (no result: KCNQ2 enhance)
CCOc1ccc(-n2ccnc(SCC(=O)Nc3cccc(OC)c3)c2=O)cc1	none
COCCCN1CCN(C2Cc3ccccc3Sc3ccc(Cl)cc32)CC1 (configuration not stated)	none (no result: KCNQ2 enhance)
NNC(=O)c1nc[nH]c1C(=O)Nc1ccccc1	none (no result: KCNQ2 enhance)
Cc1nc(Sc2ccc(Br)cc2)c(C#N)c(C)c1[N+](=O)[O-]	KCNQ2 block -7.65 | KCNQ2 inh conf -20.5% | KCNQ1 spec inactive | CHO Tl ctr inactive | KCNQ2 patch conf inactive
Nc1cc(N)nc(SCC(=O)Nc2ccccc2N2CCOCC2)n1	none
COc1cc(-c2nnc(SCC(=O)N3c4ccccc4Sc4ccccc43)o2)cc(OC)c1OC	none (no result: KCNQ2 enhance)
COc1cccc(NC(=S)N(Cc2ccc(Cl)cc2)Cc2ccc(C(=O)O)cc2)c1	none (no result: KCNQ2 enhance)
CC1(C)CN=C(N(C(=O)Nc2ccccc2)c2ccccc2F)S1	none (no result: KCNQ2 enhance)
COc1ccc2oc(C(=O)N3CCN(C(c4ccccc4)c4ccccc4)CC3)c(C)c2c1	KCNQ2 block -10 | KCNQ2 inh conf inactive | KCNQ1 spec inactive | CHO Tl ctr inactive
Cc1cc(SCc2cccc(C(F)(F)F)c2)nc(=O)[nH]1	none
O=S(=O)(Nc1cccc(-c2nc3cccnc3s2)c1)c1ccc2c(c1)CCCC2	none (no result: KCNQ2 enhance)
O=C(CCNc1ccccc1)c1cccc([N+](=O)[O-])c1	KCNQ2 block -7.9 | KCNQ2 inh conf inactive | KCNQ1 spec inactive | CHO Tl ctr inactive
Cc1ccc(/C(N)=N/OC(=O)N2c3ccccc3Sc3ccccc32)cc1	KCNQ2 block -8.51 | KCNQ2 inh conf -26.5% | KCNQ1 spec inactive | CHO Tl ctr inactive | KCNQ2 patch conf active
O=C(N1CCN(c2cccc(Cl)c2)CC1)C1(S(=O)(=O)c2ccc(Cl)cc2)CC1	none (no result: KCNQ2 enhance)
COC(=O)CC1COc2ccccc2N1C(=O)c1ccc(C(C)(C)C)cc1 (configuration not stated)	KCNQ2 block -6.8 | KCNQ2 inh conf -29% | KCNQ1 spec inactive | CHO Tl ctr inactive | KCNQ2 patch conf active
CC(Oc1ccc2ccc(=O)oc2c1)C(=O)N1CCOCC1 (configuration not stated)	none
COc1cccc(C(=O)Nc2ccccc2OC(F)(F)F)c1	none (no result: KCNQ2 enhance)
Cc1cccc(C)c1OCC(=O)Nc1cccc(-c2nnc(-c3ccccc3)o2)c1	KCNQ2 block -9.5 | KCNQ2 inh conf -28% | KCNQ1 spec inactive | CHO Tl ctr inactive | KCNQ2 patch conf inactive
COc1ccc(CNc2cccc(C)n2)c(O)c1	none (no result: KCNQ2 enhance)
Cc1sc(NC(=O)c2ccco2)c(C(c2cccnc2)N2CCN(c3ccc(F)cc3)CC2)c1C (configuration not stated)	KCNQ2 block -10.3 | KCNQ2 inh conf -29.0% | KCNQ1 spec inactive | CHO Tl ctr inactive | KCNQ2 patch conf inactive
Cc1cc(NC(=O)CCC(=O)N(CC(=O)NC2CCCC2)c2cccc(F)c2)no1	none
CCOC(=O)c1oc2ccccc2c1NC(=O)CCl	none (no result: KCNQ2 enhance)
COc1ccc(Cl)cc1NC(=O)CN(C)C(=O)c1cc2c(s1)CCC(C)C2 (configuration not stated)	none (no result: KCNQ2 enhance)
CC(C)(C)C(=O)Nc1cccc(-c2cc(-c3c(Cl)cccc3Cl)no2)c1	none (no result: KCNQ2 enhance)
COc1cc(NC(=O)c2csc(-c3ccncc3)n2)cc(C(=O)Nc2cccc(C(F)(F)F)c2)c1	KCNQ2 block -6.9 | KCNQ2 inh conf -20% | KCNQ1 spec inactive | CHO Tl ctr inactive | KCNQ2 patch conf inactive
COc1ccc2cc(C3OCCO3)c(Cl)nc2c1	none

Screening results as filed in PubChem BioAssay.
